# Test results as given in PMC4336329 (PLoS ONE, 2015).
# The campaign covered roughly 310,000 compounds. About 14,000 (4.5%) showed an effect of 50% or more. The effect is printed as a negative number. The entries come from a sample that favours strong results as a whole.
# Target: human ether-à-go-go-related gene (hERG) potassium channel (human, UniProt Q12809)
# Experiment: primary screen, population patch clamp on CHO cells stably expressing hERG; higher = less effect of the substance
# 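Note: peak tail current of the secondary pulse compared with the same well before compound.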
# Chain of human ether-à-go-go-related gene (hERG) potassium channel (Q12809 whole entry, looked up): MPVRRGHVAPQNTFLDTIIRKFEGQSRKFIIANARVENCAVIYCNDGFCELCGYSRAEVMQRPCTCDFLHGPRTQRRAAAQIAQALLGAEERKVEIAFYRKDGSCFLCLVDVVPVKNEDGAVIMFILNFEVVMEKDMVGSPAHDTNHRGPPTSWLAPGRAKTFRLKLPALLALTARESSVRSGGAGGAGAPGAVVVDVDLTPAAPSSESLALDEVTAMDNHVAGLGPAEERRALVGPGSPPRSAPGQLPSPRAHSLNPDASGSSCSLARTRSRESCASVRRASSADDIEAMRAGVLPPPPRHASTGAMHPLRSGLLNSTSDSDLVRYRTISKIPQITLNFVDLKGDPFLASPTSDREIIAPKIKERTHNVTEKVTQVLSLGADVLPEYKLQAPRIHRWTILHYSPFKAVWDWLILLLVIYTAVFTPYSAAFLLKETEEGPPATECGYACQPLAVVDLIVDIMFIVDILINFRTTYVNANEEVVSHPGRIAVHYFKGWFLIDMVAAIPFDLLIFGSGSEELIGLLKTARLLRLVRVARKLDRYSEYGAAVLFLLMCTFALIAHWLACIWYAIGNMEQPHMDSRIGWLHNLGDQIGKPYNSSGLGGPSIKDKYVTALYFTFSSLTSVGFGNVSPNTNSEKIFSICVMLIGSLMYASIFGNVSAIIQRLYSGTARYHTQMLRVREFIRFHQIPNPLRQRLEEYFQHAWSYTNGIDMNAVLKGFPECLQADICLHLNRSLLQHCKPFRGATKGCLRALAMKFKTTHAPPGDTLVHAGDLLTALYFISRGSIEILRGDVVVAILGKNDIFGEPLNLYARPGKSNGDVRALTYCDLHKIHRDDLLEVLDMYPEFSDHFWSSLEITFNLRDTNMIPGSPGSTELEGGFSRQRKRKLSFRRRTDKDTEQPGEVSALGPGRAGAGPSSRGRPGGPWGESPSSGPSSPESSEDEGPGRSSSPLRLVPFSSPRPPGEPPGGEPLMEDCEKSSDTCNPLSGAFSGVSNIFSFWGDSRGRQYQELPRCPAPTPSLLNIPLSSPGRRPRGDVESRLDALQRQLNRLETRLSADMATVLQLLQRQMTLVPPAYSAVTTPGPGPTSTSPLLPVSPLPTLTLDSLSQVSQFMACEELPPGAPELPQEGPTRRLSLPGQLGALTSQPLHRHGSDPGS
row,SMILES,"hERG current change (%, negative = inhibition) at 10uM"
1,COc1cccc(OCC(O)CNC(C)c2ccccc2)c1.Cl (stereo not shown),2.14%
2,O=C(Nc1ccc(Oc2ccccc2)cc1)C1CCN(c2c3c(nc4ncnn24)CCC3)CC1,-55.6%
3,O=C(C1CCCN(S(=O)(=O)c2ccccc2)C1)N1CCCCCC1 (stereo not shown),-2.74%
4,COc1ccc(C)cc1NC(=O)C1CCCN(S(=O)(=O)c2ccc3c(c2)CCCN3C(C)=O)C1 (stereo not shown),-2.38%
5,COc1cc(C(=O)OCC(=O)c2c[nH]c3ccccc23)ccc1OCC(=O)N1CCOCC1,5.92%
6,COC(=O)c1ccccc1NC(=O)c1ccc(Cn2cc(Cl)cn2)o1,4.21%
7,CCc1ccc(-c2nc(CN3CCC(C(=O)NCc4ccccc4OC)CC3)c(C)o2)cc1,-68.4%
8,Cc1ccccc1-c1nnn(CC(=O)N2CCN(C(=O)c3ccco3)CC2)n1,-40.1%
9,N#Cc1ccc(COC(=O)CC(NC(N)=O)c2ccc(Cl)cc2)cc1 (stereo not shown),-59.9%
10,O=C(CCNC(=O)Cn1ccc2ccccc2c1=O)NCCN1CCN(c2ccccc2F)CC1,6.8%
11,c1ccc(CN2CCC(Nc3nc(-c4ccccc4)nc4ccccc34)CC2)cc1,-20.5%
12,CC(C)[N+]12CCC(CC1)C(C(O)(c1ccccc1)c1ccccc1)C2.[I-] (stereo not shown),16.9%
13,CC1CCN(C(=O)COC(=O)c2cc3ccccc3cc2O)CC1,3.92%
14,CCN(CC)CCN(C(=O)c1cc(Cl)sc1Cl)c1nc2cc3c(cc2s1)OCO3.Cl,-24.7%
15,Cc1ccc(C)c(-c2nnc(NC(=O)Cc3ccccc3)o2)c1,16.1%
16,Cc1cc(-c2n[nH]c(=S)n2/N=C/c2ccco2)n[nH]1,7.99%
17,O=C(Cc1c(Cl)cccc1Cl)N1CCN(Cc2ccccc2)CC1,-0.0324%
18,COCCCNC(=O)c1ccccc1NS(C)(=O)=O,4.15%
19,C/C(CC(=O)Nc1ccc(Cl)cc1Cl)=N\NC(=O)C(=O)NCCO,6.64%
20,COc1ccc(S(=O)(=O)N(CC(=O)NCc2cccnc2)Cc2ccccc2)cc1,-76.5%
21,CCCC(=O)OCC(=O)Nc1cc(Cl)ccc1[N+](=O)[O-],16.8%
22,COc1ccc(NC(=O)CN(C)C(=O)c2ccc3[nH]c4c(c3c2)CC(C)CC4)cc1 (stereo not shown),7.28%

row,SMILES,"hERG current change (%, negative = inhibition) at 10uM"
1,O=C(NCCNC(=O)c1ccc(-c2ccc(Cl)c(Cl)c2)o1)c1cnccn1,-71.6%
2,OCC1(Cc2cccc(Cl)c2)CCCN(Cc2cnn(-c3ccccc3)c2)C1 (stereo not shown),-54.7%
3,Clc1ccc(OCCCc2nc(-c3ccncc3)no2)c(Cl)c1,-0.0206%
4,Cc1cc(C(=O)N/N=C/c2ccc(OC(=O)c3ccccc3Br)cc2)n[nH]1,3.23%
5,Cc1cc(N)n(-c2ccc(C(=O)O)cc2)n1.Cl,13.6%
6,COc1ccc(CCNCc2ccccc2N2CCCC2)cc1.O=C(O)C(=O)O,-41.8%
7,COc1ccc2nc(NC(=S)NC(=O)c3ccco3)sc2c1,25.2%
8,CCC(C)c1ccc(NC(=O)C/C(C)=N/NC(=O)c2cnccn2)cc1 (stereo not shown),-17.2%
9,CN(C(=O)CN1CCN(c2ccc([N+](=O)[O-])cn2)CC1)c1ccccc1,-49.1%
10,CCCCn1c(SCC(=O)N2CCCC2)nc2cc(S(N)(=O)=O)ccc21,9.3%
11,O=C(COc1ccc([N+](=O)[O-])cc1)N1CCN(c2nnc(-c3ccccc3)c3ccccc23)CC1,-66.5%
12,COc1ccc(CN2CCN(c3ccc(F)cc3)CC2)c(OC)c1OC,-70.2%
13,O=C(NCCN1CCOCC1)/C(=C\c1ccc(F)cc1)NC(=O)c1ccccc1,-62.3%
14,Cc1ccc(C)c(S(=O)(=O)N2CCN(C(=O)CCNS(=O)(=O)c3ccccc3)CC2)c1,-33.6%
15,O=C(NC1CC2CCCC(C1)N2S(=O)(=O)c1ccccc1)c1ccccc1 (stereo not shown),-44%
16,Cl.N=c1n(CCN2CCCCC2)c2ccccc2n1CC(O)c1cccc(Br)c1 (stereo not shown),-63.2%
17,CCCCOCCCNC(=O)N[C@@H](CCSC)C(=O)OC,16.3%
18,O=c1c2cc(NC(=S)NC3CC3)ccc2nc2n1CCCCC2,0.786%
19,COc1cc(-c2nc(=S)[nH][nH]2)cc(OC)c1OC,5.94%
20,O=C1C=C(c2cccc(Cl)c2)C[C@@H](c2ccc(Cl)cc2)C1,24.4%
21,COc1ccccc1NC(=O)c1c(C)oc2c1CCCC2,4.78%
22,Cl.c1ccc(-c2nc(NCCCn3ccnc3)c3oc4ccccc4c3n2)cc1,-4.89%

row,SMILES,"hERG current change (%, negative = inhibition) at 10uM"
1,Cc1ccccc1NC(=S)N(CCN1CCCCC1)Cc1ccco1,-30.2%
2,Cc1cc(C(=O)N2CCN(C/C=C/c3ccccc3)CC2)no1,-14.5%
3,Nc1nc(Cn2nnc(-c3ccccc3Cl)n2)nc(N2CCOCC2)n1,-54.4%
4,CCC(CC)COC(=O)C(C#N)c1nc2ccccc2nc1N1CCOCC1 (stereo not shown),-7.91%
5,CN1CCN(c2ncc3c(n2)CC(c2ccccc2F)CC3=O)CC1 (stereo not shown),-4.43%
6,CC(C)CN1CCN(Cc2cccn2-c2ccccn2)CC1CCO (stereo not shown),-55.9%
7,CSc1cccc(NS(=O)(=O)c2ccc(-c3coc(C)n3)cc2)c1,22.6%
8,CCOc1cccc2cc(C(=O)N3CCc4ccccc43)c(=O)oc12,-2.43%
9,COc1ccccc1C(=O)Nc1nnc(S(=O)(=O)N2CCCCCC2)s1,3.54%
10,CCC(CC)N1CCN(Cc2nc3ccc([N+](=O)[O-])cc3c(=O)n2-c2ccccc2F)CC1,-57%
11,Nc1nc2n(n1)C(c1ccco1)CC(c1ccc(Cl)c(Cl)c1)N2 (stereo not shown),-31.4%
12,CSc1ncc(CN2CCN(C3CCCCC3)C(CCO)C2)cn1 (stereo not shown),-16.9%
13,OCCC#Cc1ccc(CN2CCN(C3CCCCC3)C(CCO)C2)cc1 (stereo not shown),-0.113%
14,COC(=O)c1ccc(NS(=O)(=O)c2cc3c4c(c2)C(C)C(=O)N4CCC3)cc1 (stereo not shown),2.73%
15,O=C1c2ccccc2NC(c2ccc(O)cc2)N1Cc1ccco1 (stereo not shown),-24.3%
16,Cc1nn(-c2ccccc2)c(N2CCCC2)c1/C=C1\N=C(c2ccccc2)OC1=O,11.7%
17,COc1cc(OC)c(CN2CCCCCCC2)cc1Br,-22.4%
18,CCc1ccc(C(=O)NNC(=O)CCN2CCN(Cc3ccccc3)CC2)cc1,-19.8%
19,O=C(COC(=O)c1ccccc1F)Nc1cccnc1Cl,-2.16%
20,CN(C(=O)CSc1nnc(C2CC2)n1C1CC1)C1(C#N)CCCCC1,-5.85%
21,O=C(c1ccc2c3c(cccc13)C(=O)N(O)C2=O)N1CCCCC1,12.4%
22,CCOC(=O)c1ccc(NC(=S)N(CCCN2CCCCC2)Cc2ccco2)cc1,-72.7%

row,SMILES,"hERG current change (%, negative = inhibition) at 10uM"
1,CC1=NC(Nc2nc(C)c3ccccc3n2)=NC(C)(C)C1,-69.4%
2,O=C(CSc1nnc(-c2ccccc2)n1Cc1ccco1)NCc1ccc2c(c1)OCO2,-14.5%
3,CSc1cccc(NC(=O)C2CCCN(S(=O)(=O)c3cccs3)C2)c1 (stereo not shown),3.76%
4,Cc1ccc(NS(=O)(=O)c2ccc(CCC(=O)NCCCOC(C)C)cc2)cc1,4.27%
5,CCCCN(CC(O)COc1cccc(C)c1)CC(O)COc1cccc(C)c1 (stereo not shown),-81.7%
6,CCOC(=O)c1oc2ccccc2c1COC(=O)CNC(=O)c1cccc(C)c1,3.66%
7,CC(C)C(=O)NC(=S)Nc1ccccc1N1CCN(C(=O)c2ccc(Cl)cc2)CC1,-3.55%
8,NC(=O)NC(=O)CN1C(=O)NC(c2ccccc2)(c2ccccc2)C1=O,4.8%
9,OCC1(CCOc2ccccc2)CCN(CC2=Cc3cc(Cl)ccc3OC2)CC1,-21.9%
10,CCOC(=O)c1ccc(N2C(=O)CC(C3CCCO3)C2=O)cc1 (stereo not shown),-11.2%
11,CCOC(=O)c1c(NC(C)=O)sc2c(OC(C)=O)cccc12,8.8%
12,CC(=O)Nc1nc(C(F)(F)F)cs1,7.96%
13,CCN1CCN(c2ccc(S(=O)(=O)N3CCCCC3)cc2NC(=O)c2ccc(C)o2)CC1,-75.7%
14,O=C(c1cc(-c2ccc(Br)cc2)n[nH]1)N1CCN(C(=O)c2ccccc2Br)CC1,-32.4%
15,O=C(CN1CCN(c2ccccc2)CC1)Nc1cccc(C(F)(F)F)c1,2%
16,COc1ccc(-c2ncc3ccccn23)cc1,-5.24%
17,COc1ccc(C2(C(=O)Nc3ccc(C)c(C)c3)CCOCC2)cc1,6.97%
18,Cc1ccc(S(=O)(=O)N2CCN(c3cc4c(cc3[N+](=O)[O-])n(C)c(=O)n4C)CC2)cc1,-4.2%
19,CCOC(=O)c1ccc(NC(=O)CN2C(=O)NC3(CCCCCCC3)C2=O)cc1,-7.35%
20,O=C(CN1C(=O)c2ccccc2C1=O)N1CCN(c2nnc(-c3ccccc3)c3ccccc23)CC1,5.5%
21,CCn1c(COc2cc(C)ccc2C(C)C)nnc1SCC(=O)Nc1nccs1,5.52%
22,Cc1cccn2c(=O)c(C=O)c(N3CCN(C)CC3)nc12,-0.442%
